Several values for one entry are separate records, joined by “and”; a condition that tells them apart may be missing. Equal values may be shown once. The panel holds about 79,000 compounds, 15% with a hit somewhere; the sample as a whole holds those more often. Some structures have more than one record in an assay (separate samples or runs), and their calls can disagree. Activity calls are given as the source filed them. Cut-off read from the data, not from the text of the source: active = growth inhibition above about 70%; inactive = the rest.
Tests used:
[1] = NCI Yeast Anticancer Drug Screen. Data for the rad50 strain (AID 155);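 note: 0% = growth of vehicle-only cultures of the same strain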; details: S. cerevisiae rad50 strain growth inhibition, stronger effect = higher value
In short: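 Yeast carrying a defined DNA repair defect were exposed to test compounds, and growth was compared with vehicle-treated controls to give percent inhibition.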

[2] = NCI Yeast Anticancer Drug Screen. Data for the mec2-1 strain (AID 157); details: S. cerevisiae mec2-1 strain, stronger effect = higher value
In short: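 Compounds were applied to mec2-1 yeast cells. Their growth was then compared with that of vehicle-treated cultures to give growth inhibition.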

[3] = NCI Yeast Anticancer Drug Screen. Data for the sgs1 mgt1 strain (AID 161);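 note: 0% = growth of cultures given vehicle only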; details: S. cerevisiae sgs1 mgt1 strain, stronger effect = higher value
In short: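 Growth of a repair-deficient yeast mutant was monitored after compound treatment and expressed as inhibition relative to vehicle-treated cultures.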

[4] = NCI Yeast Anticancer Drug Screen. Data for the cln2 rad14 strain (AID 165);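 note: 0% = growth equal to vehicle treated cultures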; details: S. cerevisiae cln2 rad14 strain, stronger effect = higher value
In short: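 Strain: cln2 rad14 yeast, altered in cell cycle control and DNA damage repair. Read-out: growth inhibition vs vehicle.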

[5] = NCI Yeast Anticancer Drug Screen. Data for the bub3 strain (AID 167); details: S. cerevisiae bub3 mutant strain, stronger effect = higher value
In short: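 Compounds were applied to a genetically altered yeast strain carrying a cell-cycle control defect. Growth inhibition was scored against vehicle-treated controls.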

[6] = NCI Yeast Anticancer Drug Screen. Data for the mlh1 rad18 strain (AID 175); details: S. cerevisiae mlh1 rad18 strain growth inhibition, stronger effect = higher value
In short: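 A repair-deficient yeast strain is exposed to test compound, and growth is scored relative to vehicle-treated controls.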

[7] = at 5.0 µM (retest, dose inferred, filed as 0.5)
[8] = at 50.0 µM (retest, dose inferred, filed as 5.0)

SMILES | growth inhibition [1, 7] | growth inhibition [1, 8] | growth inhibition ([1]; at 50.0 µM) | growth inhibition [2, 7] | growth inhibition [2, 8] | growth inhibition ([2]; at 50.0 µM) | growth inhibition [3, 7] | growth inhibition [3, 8] | growth inhibition ([3]; at 50.0 µM) | growth inhibition [4, 7] | growth inhibition [4, 8] | growth inhibition ([4]; at 50.0 µM) | growth inhibition [5, 7] | growth inhibition [5, 8] | growth inhibition ([5]; at 50.0 µM) | growth inhibition [6, 7] | growth inhibition [6, 8] | growth inhibition ([6]; at 50.0 µM)
Nc1ccc([N+](=O)[O-])c(S(=O)(=O)O)c1 | -160% (inactive) | -143% (inactive) | 60.8% (inactive) and -0.9% (inactive) | -46% (inactive) | -47% (inactive) | 28.6% (inactive) and -3.55% (inactive) | -60% (inactive) | -54% (inactive) | 46% (inactive) and 3.45% (inactive) | -56% (inactive) | -53% (inactive) | 40.2% (inactive) and -6.5% (inactive) | -71% (inactive) | -57% (inactive) | 78.8% (active) and -31.6% (inactive) | -139% (inactive) | -104% (inactive) | 64.6% (inactive) and 6.45% (inactive)
c1cc2c3c(c1)ccc1cccc(c13)COC2 | -21% (inactive) and -2% (inactive) | 10% (inactive) and 85% (active) | 86.3% (active) and 98% (active) | -6% (inactive) and 9% (inactive) | -8% (inactive) and 75% (active) | 51.1% (inactive) and 96.7% (active) | -4% (inactive) and -10% (inactive) | 20% (inactive) and 58% (inactive) | 47.5% (inactive) and 95.8% (active) | -42% (inactive) and 4% (inactive) | -7% (inactive) and 27% (inactive) | 69.2% (inactive) and 96.5% (active) | -13% (inactive) and -12% (inactive) | 10% (inactive) and 65% (inactive) | 88.2% (active) and 94.9% (active) | -19% (inactive) and -11% (inactive) | 9% (inactive) and 89% (active) | 56.5% (inactive) and 98.2% (active)
CC[C@](O)(CC(=O)O[C@H]1C(=O)O[C@@H]2C[C@H]3C(C)=CC(=O)[C@@H](O)[C@]3(C)[C@H]3[C@@]4(O)OC[C@]32[C@@H]1[C@@H](C)[C@H]4O)C(C)C | 44% (inactive) | 97% (active) | 88.9% (active) | 35% (inactive) | 98% (active) | 91.7% (active) | 57% (inactive) | 98% (active) | 88.9% (active) | 58% (inactive) | 98% (active) | 92.1% (active) | 51% (inactive) | 98% (active) | 90.3% (active) | 50% (inactive) | 97% (active) | 
CCCCCCCc1c(Cl)nc(Cl)nc1Cl | 11% (inactive) | 92% (active) | 78.3% (active) | 12% (inactive) | 97% (active) | 88.3% (active) | 3% (inactive) | 96% (active) | 87% (active) | 11% (inactive) | 78% (active) | 46% (inactive) | 4% (inactive) | 99% (active) | 76.2% (active) | 16% (inactive) | 96% (active) | 
Cc1n(-c2ccccc2)c2c([n+]1Cc1ccc([N+](=O)[O-])cc1)C(=O)c1ccccc1C2=O | 1% (inactive) | 97% (active) | 85.2% (active) | -7% (inactive) | 98% (active) | 89% (active) | -10% (inactive) | 98% (active) | 88.5% (active) | 1% (inactive) | 92% (active) | 85.2% (active) | -6% (inactive) | 98% (active) | 88.5% (active) | -8% (inactive) | 96% (active) | 
CC(NNC(=S)N1CCN(c2ccccn2)CC1)c1nccc2ccccc12 (centres undefined) | 26% (inactive) | 98% (active) | 69.1% (inactive) | 51% (inactive) | 98% (active) | 22.1% (inactive) | 58% (inactive) | 99% (active) | 1.8% (inactive) | 63% (inactive) | 98% (active) | 8.35% (inactive) | 83% (active) | 99% (active) | 6.2% (inactive) | 49% (inactive) | 98% (active) | 
Cc1nc2c(nc1C)C(=O)c1ccccc1C2=O | 19% (inactive) | 98% (active) | 85.9% (active) | 14% (inactive) | 99% (active) | 82.4% (active) | 22% (inactive) | 97% (active) | 71.4% (active) | 11% (inactive) | 91% (active) | 31.9% (inactive) | 30% (inactive) | 99% (active) | 67.3% (inactive) | 27% (inactive) | 99% (active) | 
O=[N+]([O-])c1ccc(SSc2ccc([N+](=O)[O-])cc2)cc1 | 35% (inactive) and 88% (active) | 98% (active) | 98.2% (active) and 65.7% (inactive) | 70% (active) and 99% (active) | 99% (active) | 98.9% (active) and 38.1% (inactive) | 91% (active) and 87% (active) | 99% (active) and 98% (active) | 99% (active) and 68.8% (inactive) | 27% (inactive) and 65% (inactive) | 97% (active) | 93.7% (active) and -34.6% (inactive) | 58% (inactive) and 98% (active) | 99% (active) | 98.5% (active) and 49.2% (inactive) | 70% (active) and 87% (active) | 98% (active) | 98.3% (active) and 69.6% (inactive)

— PubChem BioAssay (NCI)
